Test results as given in PubChem BioAssay (EPA / NIEHS).
Results filed as inconclusive are left out. The source made the active and inactive calls. How the source made its calls, unless noted: active means hit-call score of the fitted dose curve at least 0.9, where 1 is the maximum; inconclusive means response in the unintended direction; inactive means score below 0.9.

Assays:
[1] = molecular target: Estrogen receptor beta (Homo sapiens) (UniProt Q92731); experiment: OT_ER_ERbERb_1440: Odyssey Thera (OT) 24-hour HEK293T Protein-Complementation Assay for Estrogen Receptor-beta/-beta Homodimer (AID 2283380);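 further: scored as signal increase over DMSO baseline for both agonists and antagonists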
Sequence of Estrogen receptor beta (Homo sapiens) (Q92731 whole entry, looked up, the tested form may be a part): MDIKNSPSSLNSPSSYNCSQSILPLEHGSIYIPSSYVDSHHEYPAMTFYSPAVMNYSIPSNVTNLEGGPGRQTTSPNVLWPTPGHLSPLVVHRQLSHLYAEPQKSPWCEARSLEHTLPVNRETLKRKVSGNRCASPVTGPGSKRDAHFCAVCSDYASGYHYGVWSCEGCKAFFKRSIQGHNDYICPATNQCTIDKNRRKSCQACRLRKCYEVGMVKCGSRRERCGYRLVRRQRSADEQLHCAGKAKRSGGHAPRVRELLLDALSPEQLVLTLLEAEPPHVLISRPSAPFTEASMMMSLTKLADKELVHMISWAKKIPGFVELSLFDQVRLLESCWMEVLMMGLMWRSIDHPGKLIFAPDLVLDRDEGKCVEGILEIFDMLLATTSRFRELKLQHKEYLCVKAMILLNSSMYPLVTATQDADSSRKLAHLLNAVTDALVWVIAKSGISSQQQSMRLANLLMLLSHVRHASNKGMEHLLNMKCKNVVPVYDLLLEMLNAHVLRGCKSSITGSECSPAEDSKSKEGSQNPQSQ
In short: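 HEK293T cells stably expressing ER beta LBD (aa 310-547) homodimer fragment-complementation reporter, dosed 24 h. Cells formaldehyde-fixed, Draq5-stained; gain in nuclear (agonist) or nuclear plus cytoplasmic (antagonist) fluorescence versus DMSO read by laser scanning cytometry.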

[2] = molecular target: Estrogen receptor (Homo sapiens) (UniProt P03372); experiment: OT_ERa_GFPERaERE_0480: Odyssey Thera (OT) 8-hour HeLa Transcription Induction Assay for Estrogen Receptor (AID 2283381; active means hit-call score of the fitted dose curve at least 0.9, where 1 is the maximum; inactive means score below 0.9)
Sequence of Estrogen receptor (Homo sapiens) (P03372 whole entry, looked up): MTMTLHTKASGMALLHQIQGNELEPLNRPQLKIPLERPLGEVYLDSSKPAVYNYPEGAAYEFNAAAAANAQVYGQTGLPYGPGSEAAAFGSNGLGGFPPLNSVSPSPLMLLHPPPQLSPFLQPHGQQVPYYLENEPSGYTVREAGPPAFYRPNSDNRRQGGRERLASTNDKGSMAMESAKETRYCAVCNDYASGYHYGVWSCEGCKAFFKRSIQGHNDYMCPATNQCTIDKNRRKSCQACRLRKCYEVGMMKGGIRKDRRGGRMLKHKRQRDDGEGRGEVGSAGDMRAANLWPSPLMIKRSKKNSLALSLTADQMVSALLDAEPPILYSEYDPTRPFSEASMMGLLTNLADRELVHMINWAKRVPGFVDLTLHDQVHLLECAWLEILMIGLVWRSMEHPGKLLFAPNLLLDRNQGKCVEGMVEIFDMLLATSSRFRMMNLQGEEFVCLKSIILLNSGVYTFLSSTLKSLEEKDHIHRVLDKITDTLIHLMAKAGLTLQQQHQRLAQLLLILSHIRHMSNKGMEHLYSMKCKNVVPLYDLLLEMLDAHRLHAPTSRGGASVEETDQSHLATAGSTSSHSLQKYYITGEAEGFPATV
In short: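 Fluorescent reporter signal, imaged by microscopy and scored with image-analysis algorithms, was taken 8 h after chemical dosing of HeLa cells; activity was fitted upward relative to DMSO.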

[3] = molecular target: Estrogen receptor (Homo sapiens) (UniProt P03372); experiment: OT_ERa_GFPERaERE_0120: Odyssey Thera (OT) 2-hour HeLa Transcription Induction Assay for Estrogen Receptor (AID 2283382)
In short: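 HeLa, 384-well, 2 h chemical exposure; GFP reporter induction (ERE), fluorescence microscopy; high content image analysis; positive fitting direction vs DMSO.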

[4] = molecular target: Bile acid receptor (Homo sapiens) (UniProt Q96RI1); experiment: OT_FXR_FXRSRC1_0480: Odyssey Thera (OT) 8-hour HEK293T Protein-Complementation Assay for Farnesoid X receptor/SRC-1 Co-activator (AID 2283383)
Sequence of Bile acid receptor (Homo sapiens) (Q96RI1 whole entry, looked up, the tested form may be a part): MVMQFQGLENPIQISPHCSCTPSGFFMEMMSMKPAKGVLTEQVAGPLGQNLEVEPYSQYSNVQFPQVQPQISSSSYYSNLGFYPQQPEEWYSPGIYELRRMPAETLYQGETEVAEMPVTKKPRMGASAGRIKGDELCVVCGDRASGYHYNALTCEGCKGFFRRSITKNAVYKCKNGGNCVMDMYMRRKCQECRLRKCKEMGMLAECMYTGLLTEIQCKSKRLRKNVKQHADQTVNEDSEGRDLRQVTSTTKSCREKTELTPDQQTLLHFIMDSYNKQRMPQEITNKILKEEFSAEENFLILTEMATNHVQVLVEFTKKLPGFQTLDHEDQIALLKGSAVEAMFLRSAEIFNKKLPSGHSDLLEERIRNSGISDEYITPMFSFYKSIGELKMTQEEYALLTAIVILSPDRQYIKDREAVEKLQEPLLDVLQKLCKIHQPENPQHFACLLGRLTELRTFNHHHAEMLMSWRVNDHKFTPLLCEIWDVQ
In short: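 Human kidney HEK293T cells carried FXR/SRC-1 fragment-complementation constructs. Compounds were added and incubated 8 h. Reporter reassembly upon receptor–co-activator interaction was then quantified by fluorescence, with curves fitted in the positive direction relative to DMSO.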

[5] = molecular target: Bile acid receptor (Homo sapiens) (UniProt Q96RI1); experiment: OT_FXR_FXRSRC1_1440: Odyssey Thera (OT) 24-hour HEK293T Protein-Complementation Assay for Farnesoid X receptor/SRC-1 Co-activator (AID 2283384)
In short: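 Compounds are applied to human kidney HEK293T cells expressing bait and prey fused to reporter protein fragments; after 24 h, reconstituted reporter fluorescence is measured. Activity is fitted as signal gain over DMSO.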

[6] = molecular target: Retinoic acid receptor RXR-alpha (Homo sapiens) (UniProt P19793); experiment: OT_NURR1_NURR1RXRa_0480: Odyssey Thera (OT) 8-hour HEK293T Protein Complementation Assay for Nurr1/retinoid X receptor (RXR) (AID 2283385)
Sequence of Retinoic acid receptor RXR-alpha (Homo sapiens) (P19793 whole entry, looked up, the tested form may be a part): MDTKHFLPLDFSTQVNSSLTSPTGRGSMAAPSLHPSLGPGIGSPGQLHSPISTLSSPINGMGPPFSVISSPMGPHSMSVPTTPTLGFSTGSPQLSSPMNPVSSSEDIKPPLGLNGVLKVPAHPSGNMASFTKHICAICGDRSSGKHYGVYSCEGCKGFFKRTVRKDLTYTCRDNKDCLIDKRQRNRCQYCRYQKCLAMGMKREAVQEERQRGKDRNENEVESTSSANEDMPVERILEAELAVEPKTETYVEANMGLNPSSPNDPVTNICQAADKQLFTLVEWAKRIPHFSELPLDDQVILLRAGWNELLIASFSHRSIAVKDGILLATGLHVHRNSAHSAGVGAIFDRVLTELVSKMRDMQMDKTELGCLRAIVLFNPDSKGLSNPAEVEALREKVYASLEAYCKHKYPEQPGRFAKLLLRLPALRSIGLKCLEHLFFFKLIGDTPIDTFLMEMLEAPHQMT
In short: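 8 h compound exposure, HEK293T; Nurr1/RXRα fragment complementation; fluorescence intensity; positive fitting direction vs DMSO baseline.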

[7] = molecular target: Peroxisome proliferator-activated receptor gamma (Homo sapiens) (UniProt P37231); experiment: OT_PPARg_PPARgSRC1_0480: Odyssey Thera (OT) 8-hour Protein-Complementation Assay for Peroxisome Proliferator-activated Receptor Gamma / SRC-1 Co-activator (AID 2283387);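 further: nuclear to cytoplasmic split Venus YFP fluorescence ratio reporting PPARg SRC-1 interaction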
Sequence of Peroxisome proliferator-activated receptor gamma (Homo sapiens) (P37231 whole entry, looked up, the tested form may be a part): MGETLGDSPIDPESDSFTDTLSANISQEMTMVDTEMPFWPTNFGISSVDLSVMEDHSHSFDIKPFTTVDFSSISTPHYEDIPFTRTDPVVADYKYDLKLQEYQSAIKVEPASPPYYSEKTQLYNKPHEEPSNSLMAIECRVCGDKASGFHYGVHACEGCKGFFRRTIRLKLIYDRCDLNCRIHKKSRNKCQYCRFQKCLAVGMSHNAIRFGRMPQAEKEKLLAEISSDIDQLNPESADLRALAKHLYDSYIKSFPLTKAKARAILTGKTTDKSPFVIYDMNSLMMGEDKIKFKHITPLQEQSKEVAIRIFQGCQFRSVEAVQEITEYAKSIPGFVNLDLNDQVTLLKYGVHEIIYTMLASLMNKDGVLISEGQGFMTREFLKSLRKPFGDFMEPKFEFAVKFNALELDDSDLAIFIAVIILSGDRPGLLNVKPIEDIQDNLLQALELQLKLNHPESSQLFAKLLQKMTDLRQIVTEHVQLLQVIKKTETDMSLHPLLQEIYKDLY
In short: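 Protein-fragment complementation in HEK293T: Venus YFP halves (residues 1-158, 159-239, mutated to IFP1/IFP2) fused to PPARg/SRC-1. 8 h exposure; N/C ratio at 488 nm; DMSO negative control.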

[8] = molecular target: Peroxisome proliferator-activated receptor gamma (Homo sapiens) (UniProt P37231); experiment: OT_PPARg_PPARgSRC1_1440: Odyssey Thera (OT) 24-hour Protein-Complementation Assay for Peroxisome Proliferator-activated Receptor Gamma/ SRC-1 Co-activator (AID 2283388);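 further: nuclear to cytoplasmic ratio of reconstituted Venus YFP fluorescence in fixed imaged cells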
In short: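 Readout: nuclear-to-cytoplasmic 488 nm fluorescence ratio, ≥350 cells per image, 8 images per well, after 24 h compound exposure of HEK293T expressing PPARg/SRC-1 split-YFP fusions. Activity fitted in positive direction against DMSO.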

[9] = molecular target: Retinoic acid receptor RXR-alpha (Homo sapiens) (UniProt P19793); experiment: OT_NURR1_NURR1RXRa_1440: Odyssey Thera (OT) 24-hour HEK293T Protein Complementation Assay for Nurr1/retinoid X receptor (RXR) (AID 2283386)
In short: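 Interaction of Nurr1 with RXRα brings fused reporter fragments together in human HEK293T cells, restoring a functional reporter. Fluorescence intensity is measured 24 h after chemical treatment, and values are analysed in the positive direction against DMSO.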

[10] = molecular target: Agonist Androgen Response Element (ARE), AR (gene 367) (UniProt P10275); experiment: OT_AR_ARELUC_AG_1440: Odyssey Thera (OT) 24-hour CHO-K1 Luciferase Assay for Agonist Androgen Response Element (ARE) (AID 2283379)
Sequence of Agonist Androgen Response Element (ARE), AR (gene 367) (P10275 whole entry, looked up): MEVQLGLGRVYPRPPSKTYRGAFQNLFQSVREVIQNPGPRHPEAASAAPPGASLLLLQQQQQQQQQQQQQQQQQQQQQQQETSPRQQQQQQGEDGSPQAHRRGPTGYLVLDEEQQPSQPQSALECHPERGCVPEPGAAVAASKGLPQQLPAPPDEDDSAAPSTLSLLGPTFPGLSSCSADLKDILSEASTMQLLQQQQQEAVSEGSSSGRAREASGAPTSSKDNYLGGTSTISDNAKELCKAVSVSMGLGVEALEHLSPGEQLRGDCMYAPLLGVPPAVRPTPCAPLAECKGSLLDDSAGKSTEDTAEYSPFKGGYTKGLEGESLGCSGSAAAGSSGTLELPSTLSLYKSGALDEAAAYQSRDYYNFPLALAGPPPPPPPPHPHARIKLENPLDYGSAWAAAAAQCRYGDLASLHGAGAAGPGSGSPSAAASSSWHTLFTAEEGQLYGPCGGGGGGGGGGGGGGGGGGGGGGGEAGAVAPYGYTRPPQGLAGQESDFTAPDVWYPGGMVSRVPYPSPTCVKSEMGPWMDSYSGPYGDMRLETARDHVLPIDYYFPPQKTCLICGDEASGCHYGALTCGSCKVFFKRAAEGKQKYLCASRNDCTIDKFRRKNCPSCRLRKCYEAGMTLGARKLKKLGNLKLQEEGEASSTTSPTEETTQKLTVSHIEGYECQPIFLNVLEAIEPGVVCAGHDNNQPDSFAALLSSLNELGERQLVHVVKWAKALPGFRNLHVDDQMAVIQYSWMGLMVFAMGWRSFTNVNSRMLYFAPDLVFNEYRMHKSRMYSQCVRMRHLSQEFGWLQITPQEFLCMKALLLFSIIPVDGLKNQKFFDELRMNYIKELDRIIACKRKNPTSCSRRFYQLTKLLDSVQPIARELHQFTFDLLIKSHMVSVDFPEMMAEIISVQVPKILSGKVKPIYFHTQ
In short: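 CHO-K1 cells carrying an ARE-driven luciferase reporter were exposed to compounds for 24 h. Luminescence was then read after adding a D-luciferin/ATP mix, and activity was scored as a gain in signal over DMSO vehicle.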

[11] = CEETOX_H295R_11DCORT: CeeTox H295R High-throughput Steroidogenesis Assay for 11-Deoxycortisol (11DCORT) (AID 2283432; active means hit-call score of the fitted dose curve at least 0.9, where 1 is the maximum; inactive means score below 0.9;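 on AC50: 11-deoxycortisol secreted into the medium measured by LC-MS/MS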); settings: actives raise or lower the signal
In short: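 Adrenal carcinoma line H295R, run per OECD 456 with minor changes, was forskolin-stimulated (10 uM, 48 h) before a 48 h chemical exposure at 0.1% DMSO. Secreted 11-deoxycortisol was quantified by HPLC-MS/MS.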

[12] = CEETOX_H295R_OHPREG: CeeTox H295R High-throughput Steroidogenesis Assay for OH-Pregnenolone (OHPREG) (AID 2283434; active means hit-call score of the fitted dose curve at least 0.9, where 1 is the maximum; inactive means score below 0.9); settings: actives raise or lower the signal
In short: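 H295R cells pre-stimulated 48 h with 10 uM forskolin, then exposed 48 h to chemical in 0.1% DMSO. 17alpha-hydroxypregnenolone in medium quantified by MTBE extraction and HPLC-MS/MS; bidirectional fit versus DMSO, viability checked by MTT.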

[13] = CEETOX_H295R_OHPROG: CeeTox H295R High-throughput Steroidogenesis Assay for OH-Progesterone (OHPROG) (AID 2283435; active means hit-call score of the fitted dose curve at least 0.9, where 1 is the maximum; inactive means score below 0.9;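 on AC50: human adrenal H295R cells primed 48 h with 10 µM forskolin; 17alpha-hydroxyprogesterone secreted into medium measured by HPLC-MS/MS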); settings: actives raise or lower the signal
In short: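 H295R, 10 uM forskolin prestim 48 h; cmpd in 0.1% DMSO 48 h; medium MTBE-extracted, HPLC-MS/MS for OH-progesterone; 7-pt std curve; bidirectional fit vs DMSO; MTT viability, chemicals diluted until viability >/=70%.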

[14] = CEETOX_H295R_ANDR: CeeTox H295R High-throughput Steroidogenesis Assay for Androstenedione (ANDR) (AID 2283436; active means hit-call score of the fitted dose curve at least 0.9, where 1 is the maximum; inactive means score below 0.9); settings: actives raise or lower the signal
In short: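 H295R cells, following OECD 456 with minor changes, exposed to chemicals for 48 h. Androstenedione in the medium was quantified by HPLC-MS/MS after MTBE extraction. Fitting was bidirectional versus DMSO; chemicals were diluted until MTT viability was ≥70%.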

[15] = CEETOX_H295R_CORTIC: CeeTox H295R High-throughput Steroidogenesis Assay for Corticosterone (CORTIC) (AID 2283437; active means hit-call score of the fitted dose curve at least 0.9, where 1 is the maximum; inactive means score below 0.9;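 further: corticosterone secreted into medium quantified by mass spectrometry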); settings: actives raise or lower the signal
In short: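 H295R adrenal cells prestimulated 48 hours with 10 uM forskolin, then exposed 48 hours to chemical in 0.1% DMSO. Corticosterone in medium measured by HPLC-MS/MS after MTBE extraction; MTT viability in the same wells; bidirectional fit versus DMSO.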

[16] = CEETOX_H295R_CORTISOL: CeeTox H295R High-throughput Steroidogenesis Assay for Cortisol (AID 2283438; active means hit-call score of the fitted dose curve at least 0.9, where 1 is the maximum; inactive means score below 0.9;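 further: cortisol secreted into medium quantified by LC-MS/MS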); settings: actives raise or lower the signal
In short: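 Forskolin 10 uM 48 h prestim → test cmpd in DMSO (0.1% final) 48 h → medium MTBE-extracted → LC-MS/MS cortisol vs 7-pt std curve. Gain/loss of signal fitted vs DMSO. MTT viability in same wells.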

[17] = CEETOX_H295R_DOC: CeeTox H295R High-throughput Steroidogenesis Assay for DOC (AID 2283439; active means hit-call score of the fitted dose curve at least 0.9, where 1 is the maximum; inactive means score below 0.9); settings: actives raise or lower the signal
In short: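 Readout: 11-deoxycorticosterone in culture medium by reverse-phase C18 HPLC with ESI+ tandem MS after MTBE extraction. Cells: H295R, forskolin-primed (10 uM, 48 h), chemical-treated 48 h; DMSO 0.1% final. Activity fitted bidirectionally versus DMSO.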

[18] = CEETOX_H295R_PROG: CeeTox H295R High-throughput Steroidogenesis Assay for Progesterone (PROG) (AID 2283442; active means hit-call score of the fitted dose curve at least 0.9, where 1 is the maximum; inactive means score below 0.9;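 on AC50: human H295R adrenal cells primed with 10 µM forskolin before dosing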); settings: actives raise or lower the signal
In short: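 Progesterone read-out: HPLC-MS/MS on MTBE extracts of conditioned medium after 48 h chemical exposure of forskolin-primed (10 uM, 48 h) H295R cells. Gain or loss of signal was fitted relative to DMSO baseline.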

[19] = CEETOX_H295R_ESTRADIOL: CeeTox H295R High-throughput Steroidogenesis Assay for Estradiol (AID 2283440; active means hit-call score of the fitted dose curve at least 0.9, where 1 is the maximum; inactive means score below 0.9;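 further: estradiol secreted into medium quantified by LC-MS/MS after dansyl derivatisation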); settings: actives raise or lower the signal
In short: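 H295R, 48 h forskolin (10 uM) prestim → 48 h compound, 0.1% DMSO final. Estradiol in medium: MTBE extraction, dansyl chloride derivatization, LC-MS/MS. Fit bidirectional vs DMSO baseline; MTT viability in same wells.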

[20] = CEETOX_H295R_ESTRONE: CeeTox H295R High-throughput Steroidogenesis Assay for Estrone (AID 2283441; active means hit-call score of the fitted dose curve at least 0.9, where 1 is the maximum; inactive means score below 0.9;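 further: estrone secreted into medium measured by LC-MS/MS after dansyl derivatization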); settings: actives raise or lower the signal
In short: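 H295R cells prestimulated 48 h with 10 uM forskolin, then exposed 48 h to chemicals in 0.1% DMSO final; estrone in medium extracted with MTBE, dansyl-derivatized, quantified by HPLC-MS/MS; bidirectional fitting versus DMSO, viability by MTT.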

Measured: AC50

CCc1cc(Cc2cc(CC)c(N)c(CC)c2)cc(CC)c1N
inactive: [1] | [2] | [3] | [5] | [7] | [8]
active: [4] 11.8 µM | [6] 11.5 µM

CC(C)(C)c1cc(CCC(=O)OCC(COC(=O)CCc2cc(C(C)(C)C)c(O)c(C(C)(C)C)c2)(COC(=O)CCc2cc(C(C)(C)C)c(O)c(C(C)(C)C)c2)COC(=O)CCc2cc(C(C)(C)C)c(O)c(C(C)(C)C)c2)cc(C(C)(C)C)c1O
inactive: [1] | [2] | [3] | [4] | [5] | [6] | [9] | [8]

C[C@]12CC[C@H]3C(=CCc4cc(O)ccc43)[C@@H]1CCC2=O
active: [10] 284 nM | [4] 9.93 µM | [11] 17.8 µM | [12] 3.5 µM | [13] 2.87 µM | [14] 8.03 µM | [16] 13.7 µM | [17] 811 nM | [18] 502 nM
inactive: [5] | [6] | [7] | [8] | [15]

CCCCC(CC)COC(=O)c1ccc(N(C)C)cc1 (configuration not stated)
active: [4] 32.7 µM | [5] 50 µM | [6] 77.7 µM | [9] 76 µM | [12] 6.35 µM | [13] 6.74 µM | [17] 6740 nM | [18] 6010 nM
not listed: [10] | [14]
inactive: all other assays above

CCCCCCCCCCCCC[N+](C)(C)Cc1ccccc1
active: [3] 18.1 µM | [11] 0.287 µM | [12] 0.59 µM | [13] 0.509 µM | [14] 0.307 µM | [17] 337 nM | [18] 159 nM
not listed: [4] | [5] | [6] | [9]
inactive: all other assays above

CCCCCCCCCCCCCC[P+](CCCC)(CCCC)CCCC
inactive: [10] | [1] | [7] | [8]
active: [2] 10.4 µM | [3] 12.2 µM

F[Si-2](F)(F)(F)(F)F
inactive: [10] | [1] | [2] | [3] | [4] | [9] | [7] | [8]

COCCOCCC[Si](C)(O[Si](C)(C)C)O[Si](C)(C)C
active: [1] 53.3 µM | [4] 50 µM | [6] 33.2 µM | [9] 90.4 µM
inactive: [10] | [2] | [3] | [5] | [7] | [8]

CC(C)OC=O
inactive: [2] | [3] | [4] | [5] | [6] | [9] | [7] | [8]

CCOC(=O)C1CC(=O)C(=C(O)C2CC2)C(=O)C1 (configuration not stated)
inactive: [1] | [2] | [3] | [4] | [6] | [9] | [7] | [8]

CC(C)Nc1ccc(NC(C)C)c2c1C(=O)c1ccccc1C2=O
active: [1] 19.1 µM | [5] 18.2 µM
inactive: [3] | [6] | [9] | [7] | [8]

CCOC(OCC)OCC
inactive: [1] | [2] | [3] | [9] | [7] | [8]

CCN=c1cc2oc3cc(NCC)c(C)cc3c(-c3ccccc3C(=O)OCC)c-2cc1C
inactive: [10] | [2] | [3] | [5] | [7]
active: [1] 76.4 µM | [4] 1.36 µM | [6] 0.603 µM | [9] 0.769 µM | [8] 4.08 µM

CCCCCCCC/C=C\CCCCCCCC(=O)N(C)CC(=O)O
inactive: [1] | [2] | [3] | [5] | [6] | [7] | [8]
active: [4] 72.6 µM

CC(C)(C)c1cc(Cc2cc(C(C)(C)C)c(O)c(C(C)(C)C)c2)cc(C(C)(C)C)c1O
active: [5] 6.6 µM
inactive: [1] | [2] | [3] | [4] | [9] | [7] | [8]

CCN=C1C=CC(=C(c2ccc(N(CC)CC)cc2)c2ccc(N(CC)CC)cc2)c2ccccc21
inactive: [10] | [1] | [2] | [3] | [7] | [8]

CCCCCCCCCc1ccc(OCCO)cc1
active: [10] 238 nM | [1] 4.63 µM | [4] 4.7 µM | [5] 28.8 µM | [9] 32.9 µM
inactive: all other assays above

CCCCCCCC/C=C\CCCCCCCC(=O)OCC(O)CO (configuration not stated)
inactive: [10] | [1] | [2] | [3] | [7] | [8]
active: [4] 70.9 µM | [6] 71.1 µM | [9] 90.1 µM

CCC(Cc1c(I)cc(I)c(N)c1I)C(=O)O (configuration not stated)
inactive: [2] | [3] | [4] | [5] | [6] | [7] | [8]

OCC1CCCO1 (configuration not stated)
inactive: [10] | [1] | [2] | [3] | [4] | [7] | [8]
